# Reference: article PMC5540273 (PLoS ONE, 2017)
# How the values were obtained:
# Conditions in all cases: concentration: 1 μM,replicates: in singlicate; n = 1
# IKK-alpha = tested on: T1, IKK-alpha
# T1 construct: gene CHUK
# IKK-beta = tested on: T2, IKK-beta
# T2 construct: gene IKBKB
# IKK-epsilon = tested on: T3, IKK-epsilon
# T3 construct: gene IKBKE
# INSRR = tested on: INSRR
# INSR = tested on: INSR
# IRAK1 = tested on: IRAK1
# IRAK3 = tested on: IRAK3
# IRAK4 = tested on: IRAK4
# ITK = tested on: ITK
# [1] = tested on: JAK1(JH1domain-catalytic)
# 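Further: KINOMEscan kinase panel screen.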
Compound,%Inh (IKK-alpha) [%],%Inh (IKK-beta) [%],%Inh (IKK-epsilon) [%],%Inh (INSRR) [%],%Inh (INSR) [%],%Inh (IRAK1) [%],%Inh (IRAK3) [%],%Inh (IRAK4) [%],%Inh (ITK) [%],%Inh [1] [%]
CCn1c(-c2nonc2N)nc2cncc(Br)c21 [SB-738004],12,0,26,0,0,63,0,0,0,18
CCNCC(Cc1ccccc1)NC(=O)c1cc(Br)c(-c2ccnc3[nH]ccc23)s1.Cl.Cl (stereo not shown) [GSK1383280],3,33,19,0,0,42,36,17,14,36
Cn1ccc2ncnc(Oc3ccc(NC(=O)Nc4cccc(C(F)(F)F)c4)c(Cl)c3)c21,53,19,6,0,16,0,0,0,1,0
Cc1cccc(-c2nc(Nc3ccncc3)c3sccc3n2)n1 [GW869641],32,22,0,5,31,18,0,0,12,0
CN(c1cccc(CNc2nc(Nc3ccc4c(c3)CC(=O)N4)ncc2C(F)(F)F)c1)S(C)(=O)=O,24,14,19,21,48,48,22,0,26,43
C[C@@H]1CCN(C(=O)N2CCCC2)C[C@@H]1N(C)c1ncnc2[nH]ccc12,23,19,17,12,0,6,8,0,0,99.6
CN1CCN(CCNc2nc3cc(Oc4ccc(NC(=O)Nc5cc(C(F)(F)F)ccc5F)cc4)ccc3[nH]2)CC1.Cl.Cl [GW768504],0,0,14,0,5,0,5,0,0,28
Cc1cccc2c(-c3ccncc3)c(-c3ccc(F)cc3)nn12.Cl [GW461487],0,0,21,0,0,9,0,0,5,8
O=C1NCCc2[nH]c(-c3ccncc3)cc21,88,40,2,0,8,98.6,0,0,0,6
c1ccc(Oc2ccc(Nc3ccnc4ccc(-c5ccccn5)cc34)cc2)cc1 [GW407034],9,14,11,0,5,22,13,25,13,22
C[C@@H](Oc1cc(-n2cnc3cc(-c4cnn(C)c4)ccc32)sc1C(N)=O)c1ccccc1Cl [GSK580432],0,8,4,1,0,45,34,25,23,0
C[C@@H]1CNc2c(sc3ccc4nc(-c5ccncc5)ccc4c23)C(=O)N1,14,0,0,0,0,78,42,0,0,0
C[C@@H](Oc1cc(-n2cnc3cc(-c4ccncc4)ccc32)sc1C(N)=O)c1ccccc1Cl [GSK479719],37,50,0,0,0,48,0,26,11,0
CCN1CCN(CCCC(=O)Nc2n[nH]c3nc(-c4ccc(O)cc4)c(Br)cc23)CC1 [SB-731579],0,0,0,0,0,0,0,0,98.8,23
CS(=O)(=O)Nc1ccc(-c2ccnc3[nH]ccc23)cc1 [GSK993273],89,99.1,34,0,0,61,49,24,13,70
Cc1ccn2nc(-c3ccc(F)cc3)c(-c3ccncc3)c2c1.Cl [GW457859],0,0,16,0,0,13,0,0,0,16
